Data published in PubChem BioAssay (EPA / NIEHS).
Activity calls are given as the source filed them. The calls were made as follows: active = hit-call score of the fitted dose curve at least 0.9, where 1 is the maximum; inactive = score below 0.9.

Each molecule was assayed against Hepatocyte nuclear factor 6 (Homo sapiens) (UniProt Q9UBC0) (assay: ATG_HNF6_CIS: Attagene CIS-FACTORIAL HepG2 Assay for human Hepatocyte Nuclear Factor 6 (HNF6) (AID 2282952)). Details: HepG2 Attagene cis-factorial HNF6 reporter transcription; actives raise or lower the signal.
Hepatocyte nuclear factor 6 (Homo sapiens), sequence (Q9UBC0 whole entry, looked up): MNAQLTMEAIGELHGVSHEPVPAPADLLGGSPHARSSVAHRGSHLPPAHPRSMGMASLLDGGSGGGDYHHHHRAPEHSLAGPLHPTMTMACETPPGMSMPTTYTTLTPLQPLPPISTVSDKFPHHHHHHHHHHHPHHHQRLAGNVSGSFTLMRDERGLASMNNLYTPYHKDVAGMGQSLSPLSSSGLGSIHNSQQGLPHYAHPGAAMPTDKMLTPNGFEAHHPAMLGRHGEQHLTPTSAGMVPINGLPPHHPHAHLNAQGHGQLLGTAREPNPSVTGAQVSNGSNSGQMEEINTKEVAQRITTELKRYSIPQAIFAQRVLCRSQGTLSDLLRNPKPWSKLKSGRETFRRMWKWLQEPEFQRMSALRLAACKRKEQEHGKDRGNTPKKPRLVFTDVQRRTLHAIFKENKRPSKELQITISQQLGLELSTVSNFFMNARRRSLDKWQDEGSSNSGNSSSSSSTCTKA
Procedure: ATG_CIS is a cell-based, multiplexed-readout assay that uses HepG2, a human liver cell line, with measurements taken at 24 hours after chemical dosing in a 24-well plate.ATG_HNF6_CIS is one of 52 assay component(s) measured or calculated from the ATG_CIS assay. It is designed to make measurements of mRNA induction, a form of inducible reporter, as detected with fluorescence intensity signals by Reverse transcription polymerase chain reaction (RT-PCR) and Capillary electrophoresis technology.Data from the assay component ATG_HNF6_CIS was analyzed into 1 assay endpoint. This assay endpoint, ATG_HNF6_CIS, was analyzed with bidirectional fitting relative to DMSO as the negative control and baseline of activity. Using a type of inducible reporter, measures of mRNA for gain or loss-of-signal activity can be used to understand the reporter gene at the transcription factor-level as they relate to the gene ONECUT1. Furthermore, this assay endpoint can be referred to as a primary readout, because this assay has produced multiple assay endpoints where this one serves a reporter gene function. To generalize the intended target to other relatable targets, this assay endpoint is annotated to the dna binding intended target family, where the subfamily is homeobox protein.
Human liver HepG2 cells are transiently transfected with multiple reporter transcription units (MRTUs) in 6-well plates using FuGene 6 reagent (Roche; 3 ml FuGene/1 mg DNA). The MRTU constructs are regulated by a cis-regulating element (promoter). […] A major difference between the CIS and TRANS system is that in CIS activities of endogenous TFs are measured, whereas the TRANS assay evaluates changes in activities of exogenous, chimeric NR-Gal4 proteins. […] At the end of 24 hour incubation, total RNA was isolated using TriZol reagent (Invitrogen). The isolated RNA is then reverse-transcribed using oligo(dT) primer and Mo-MLV reverse transcriptase (Invitrogen) with DNAse I (Ambion) treatment for 30 min. The one-tenth of the produced cDNA was amplified by PCR using Taq DNA polymerase (Invitrogen) and two reporter sequence-specific primers. The PCR products were fluorescently labeled by primer extension with 6-arboxyfluorescein (6-FAM) 5'-labeled reporter sequence-specific primer (2 min at 95 C, 20 s at 68 C and 10 min at 72 C) and these products were digested with 5U of HpaI (New England Biolabs) for 2h at 37 C. The fragments were purified using Qiaquick PCR columns (Qiagen), analyzed on an ABI 3130xL genetic analyzer (Applied Biosystems) with peak positions identified by using a set of X-rhodamine (ROX)-labeled MapMarker1000 molecular weight standards (BioVentures). The raw capillary electrophoresis data was processed using Attagraph software (Attagene).
With BrCc1ccc(Br)cc1 the outcome was “inactive”.
In the case of N#Cc1ccncc1, the outcome is reported as “inactive”.
For O=c1nc(O)n(Cl)c(=O)n1Cl, the outcome was “inactive”.
C=CCOC(N)=O was tested, and the outcome was “inactive”.
With CCC(C)(C#N)N=NC(C)(C#N)CC (stereo not given) the outcome was “inactive”.
Brc1ccc(Oc2c(Br)cc(Br)cc2Br)c(Br)c1 was tested, and the outcome was “inactive”.
In the case of OC(Cc1ccccc1Cl)(Cn1[nH]cnc1=S)C1(Cl)CC1 (stereo not given), the outcome is reported as “inactive”.
Cc1cc(Cl)ccc1O was tested, and the outcome was “inactive”.
In the case of C=CCCl, the outcome is reported as “inactive”.
O=NN1CCCCCC1 was tested, and the outcome was “inactive”.
NNCCO was tested, and the outcome was “inactive”.
In the case of C1CCC(C2CCCCC2)CC1, the outcome is reported as “inactive”.
In the case of C=CC(Cl)CCl (stereo not given), the outcome is reported as “inactive”.
CS(=O)(=O)c1ccc(C(=O)C2C(=O)CCCC2=O)c(Cl)c1COCC(F)(F)F was tested, and the outcome was “inactive”.
COP(=S)(OC)Oc1cc(Cl)c(I)cc1Cl was tested, and the AC50 was 27.2 µM (active).
For C=CC(=O)OCC(COC(=O)C=C)(COC(=O)C=C)COC(=O)C=C, the outcome was “inactive”.
For CN(C)[C@@H]1C(=O)C(C(N)=O)=C(O)[C@@]2(O)C(=O)C3=C(O)c4c(O)ccc(Cl)c4[C@@](C)(O)[C@H]3C[C@@H]12, the outcome was “inactive”.
With BrCC(Br)c1ccccc1 (stereo not given) the outcome was “inactive”.
With C#CCO the outcome was “inactive”.
CNC(=O)CSP(=O)(OC)OC was tested, and the outcome was “inactive”.
With CC1(C)COP(Oc2ccccc2)OC1 the outcome was “inactive”.
CCCCCCCCCCCCN(C)C was tested, and the outcome was “inactive”.
With O=[N+]([O-])c1cccc2ccccc12 the outcome was “inactive”.
CC(C)C(C)(N)C#N (stereo not given) was tested, and the outcome was “inactive”.
COc1nn(C(=O)NS(=O)(=O)c2ccccc2OC(F)(F)F)c(=O)n1C was tested, and the outcome was “inactive”.
CCOP(=S)(OCC)OP(=S)(OCC)OCC was tested, and the outcome was “inactive”.
With O=C(O)COc1ccc(Cl)cc1 the outcome was “inactive”.
O=C(CCl)NCO was tested, and the outcome was “inactive”.
In the case of Cc1cc(Cl)ccc1N, the outcome is reported as “inactive”.
O=[N+]([O-])c1c2ccccc2cc2ccccc12 was tested, and the outcome was “inactive”.
COCCl was tested, and the outcome was “inactive”.
For OCCN(CCO)CCO, the outcome was “inactive”.
For Nc1nc(=S)[nH][nH]1, the outcome was “inactive”.
CCCCOC(=O)COC(=O)c1ccccc1C(=O)OCCCC was tested, and the outcome was “inactive”.
For Brc1c(Br)c(Br)c(Oc2c(Br)c(Br)c(Br)c(Br)c2Br)c(Br)c1Br, the outcome was “inactive”.
CCCCOC(C)=O was tested, and the outcome was “inactive”.
With CCN(CCO)CCO the outcome was “inactive”.
CCC[N+](CCC)(CCC)CCC was tested, and the outcome was “inactive”.
For CCCCCCCCBr, the outcome was “inactive”.
In the case of Oc1c(Br)cc(Br)cc1Br, the outcome is reported as “inactive”.
